Measurements from PubChem BioAssay.

Legend:
[1] = target: Tumor necrosis factor receptor superfamily member 10B (Homo sapiens) (UniProt O14763); test: viability loss of caspase-8 NB7 cells with TRAIL – with/without TRAIL, luminescence panel, confirmation (AID 651596); details: NB7 neuroblastoma + caspase-8, TRAIL sensitization, NB7 Caspase-8, with TRAIL, mean of runs, at 10 µM, stronger effect = higher value
[2] = as above; details: NB7 neuroblastoma + caspase-8, without TRAIL, NB7 Caspase-8, without TRAIL, mean of runs, at 10 µM

Sequence of Tumor necrosis factor receptor superfamily member 10B (Homo sapiens) (O14763 whole entry, looked up): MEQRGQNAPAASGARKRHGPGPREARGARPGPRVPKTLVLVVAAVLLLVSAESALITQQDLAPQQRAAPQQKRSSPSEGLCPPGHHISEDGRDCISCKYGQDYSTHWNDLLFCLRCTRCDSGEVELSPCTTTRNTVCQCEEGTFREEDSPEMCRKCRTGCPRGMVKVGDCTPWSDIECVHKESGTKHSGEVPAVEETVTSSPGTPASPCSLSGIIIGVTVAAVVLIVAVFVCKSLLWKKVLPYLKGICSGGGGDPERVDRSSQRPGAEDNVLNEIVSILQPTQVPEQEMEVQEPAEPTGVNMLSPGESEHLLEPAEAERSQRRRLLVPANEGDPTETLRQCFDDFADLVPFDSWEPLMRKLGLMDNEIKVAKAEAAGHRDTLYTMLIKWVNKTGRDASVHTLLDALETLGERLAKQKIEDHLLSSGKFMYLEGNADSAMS

| SMILES | activity [1] | activity [2] |
| --- | --- | --- |
| O=C(Nc1ccncc1)c1ccc(-c2ccccc2)cc1 | 24.3% | 21% |
| COc1ccc(C(=O)Nc2nnc(SCC(=O)NC3CCCC3)s2)c(OC)c1 | 74.1% | 69.8% |
| CCC(C)c1ccc(NC(=O)c2ccco2)cc1 (stereo not given) | 81.5% | 82.8% |
| COc1ccc(C2c3ccc4ccccc4c3Oc3ncn(CCCN(C)C)c(=N)c32)cc1 (stereo not given) | 24.2% | 76.8% |
| CC1(C)N=C(N)N=C(N)N1c1ccc(OCC(=O)N2CCOCC2)c(Cl)c1 | 81.6% | 86% |
| O=C(N/N=C/C(Cl)=C/c1ccccc1)c1ccccn1 | 61.2% | 42.8% |
| C(=N\Nc1nc2ccccc2[nH]1)/c1ccc2ncccc2c1 | 81% | 85.6% |
| Cc1ccc(NC(=O)c2ccc3c(c2)OCCO3)cc1 | 76% | 73.2% |
| c1cncc(-c2nc3cc4ccccc4cc3[nH]2)c1 | 66.7% | 57.3% |
| CCOc1ccc(/C=N/Nc2ccccn2)cc1 | 53.4% | 41.2% |
| C=CCN=c1scc(-c2ccccc2)n1/N=C/c1ccccn1 | 37.6% | 24.8% |
| Cn1nccc1C(=O)Oc1cccc(/C=N/NC(=O)c2ccccc2O)c1 | 44.5% | 13.6% |
| Cc1ccc(-c2nnc(NC(=O)c3ccco3)o2)c(C)c1 | 70.7% | 58.6% |
| c1ccc2[nH]c(-c3ccc4c(c3)OCO4)nc2c1 | 77.4% | 79.3% |
| CCOc1ccc(C(=O)O/N=C(\N)c2ccccn2)cc1OCC | 82.3% | 88.9% |
| CC(C)(C)c1ccc(/C=N/NC(=O)c2ccccn2)cc1 | 83.5% | 75% |
| COc1ccc(-c2cc(C(=O)N3CCOCC3)no2)cc1 | 50.8% | 49.9% |
| COc1nn(-c2ccccc2)c(=O)c(Cl)c1Cl | 92.3% | 96.3% |
| CN(C)c1cccc(C(=O)N/N=C/c2ccsc2)c1 | 65% | 40.4% |
| COc1cc2c(cc1OC)C(c1cc(Br)ccc1F)N(C(=O)CCl)CC2 (stereo not given) | 98.6% | 98.7% |
| O=C(Nc1ccc(NC(=O)c2ccccc2F)cn1)c1ccco1 | 66.8% | 58.3% |
| CC1(C)CC(=O)c2sc(NC(=O)c3cccs3)nc2C1 | 91.9% | 94.2% |
| Cc1cccc(-n2ncc3c(N4CCOCC4)ncnc32)c1 | 85.7% | 88.5% |
| CC1(C(=O)N/N=C/c2c(F)c(F)c(F)c(F)c2F)CC1(Cl)Cl (stereo not given) | 91.5% | 98.4% |
| O=C(N/N=C/c1ccc([N+](=O)[O-])o1)c1cc(-c2ccc(-c3ccccc3)cc2)nc2ccccc12 | 85.8% | 89.3% |
